Hit rate of the full screen: of about 360,000 compounds, about 420 (0.12%) were called active. This excerpt belongs to a sample that is enriched for actives. Values without a mark were called inactive. Cut-off read from the data, not from the text of the source: active = inhibition above about 30%; inconclusive = no clear call, values can overlap the other calls; inactive = below that.

For the assay, the target named is Lethal factor (Bacillus anthracis) (UniProt P15917). In words: anthrax lethal factor cleavage blockers – biochemical, multiplex microsphere, MLPCN library, primary screen (AID 588501). Note: plate controls were buffer without enzyme for full effect and enzyme alone for no effect. To be noted: multiplex microsphere protease cleavage assay, LF; at 10 µM; hits give high values.
Sequence of Lethal factor (Bacillus anthracis) (P15917 whole entry, looked up): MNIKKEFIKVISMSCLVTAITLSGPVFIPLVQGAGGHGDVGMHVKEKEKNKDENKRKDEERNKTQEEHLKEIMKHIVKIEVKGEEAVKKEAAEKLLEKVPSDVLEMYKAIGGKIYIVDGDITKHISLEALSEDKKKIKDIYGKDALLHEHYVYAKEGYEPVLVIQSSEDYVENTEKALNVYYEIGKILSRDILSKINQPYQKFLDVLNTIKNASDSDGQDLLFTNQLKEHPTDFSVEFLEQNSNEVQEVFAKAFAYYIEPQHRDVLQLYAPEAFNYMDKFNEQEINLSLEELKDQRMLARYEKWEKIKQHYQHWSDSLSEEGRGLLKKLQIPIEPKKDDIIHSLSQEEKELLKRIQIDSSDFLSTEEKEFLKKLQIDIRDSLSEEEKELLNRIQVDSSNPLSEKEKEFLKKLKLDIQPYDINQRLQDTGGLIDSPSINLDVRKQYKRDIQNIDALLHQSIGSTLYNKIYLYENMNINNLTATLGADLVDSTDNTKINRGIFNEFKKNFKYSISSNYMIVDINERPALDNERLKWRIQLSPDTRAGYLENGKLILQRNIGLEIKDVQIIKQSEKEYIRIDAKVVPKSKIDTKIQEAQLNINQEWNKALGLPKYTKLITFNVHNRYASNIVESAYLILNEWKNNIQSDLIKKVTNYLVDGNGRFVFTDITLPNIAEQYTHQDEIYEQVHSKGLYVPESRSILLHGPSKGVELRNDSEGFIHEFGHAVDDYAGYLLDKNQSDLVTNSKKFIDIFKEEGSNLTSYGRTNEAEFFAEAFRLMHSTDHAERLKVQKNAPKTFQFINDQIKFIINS
For orientation: inhibition means the relative decrease from the control value, in per cent. Turning to `Cc1cc(C)cc(OCc2nnc(SCC(=O)OC3CCCCC3)o2)c1`, the inhibition is -14.4%. For the molecule `CC(C)(C)OC(=O)NC(Cc1ccccc1)C(=O)NC(CSC1CCCCO1)C(=O)NN` (stereo not drawn), the inhibition is 39.5% (active).

With `Cc1cccc(N2CCN(C(C)C(=O)N3CCc4ccccc43)CC2)c1C` (stereo not drawn), the inhibition is -6.6%. Turning to `COc1ccc(CNC(=O)C(NS(=O)(=O)c2cccc3nsnc23)C(C)C)cc1` (stereo not drawn), the inhibition is 0.7%. `O=C(N/C(=C\c1ccc([N+](=O)[O-])cc1)C(=O)N1CCCCC1)c1ccco1`: the inhibition is 14.4%. With `O=C(NNC1=NCCC1)c1cccc(S(=O)(=O)N2CCCCC2)c1`, the inhibition is -3.2%. For `C=CCNC(=O)/C=C/c1ccc(C(C)C)cc1`, the inhibition was -1.4%. For `COCC(C)NCc1cc(Br)ccc1OC` (stereo not drawn) the value was -4.9%; for `C=CCN(Cc1nc(-c2cc(OC)c3c(c2)OCO3)oc1C)C1CCS(=O)(=O)C1` (stereo not drawn), -1.3%. `O=C(NN1C(=O)C2CCCCC2C1=O)c1ccco1` (stereo not drawn): the inhibition is 15.5%. `CC(C)OCCCNC(=O)c1ccc(C2SCC(=O)N2Cc2ccco2)cc1` (stereo not drawn): the inhibition was 0.6%. In the case of `COCCNC(=O)C(c1ccc(O)cc1)N(C(=O)CCC(=O)Nc1nccs1)c1ccc(C)cc1` (stereo not drawn), the inhibition is -7%. As to `CCC(C)(C(=O)Nc1ccccc1C)N(C(=O)CNC(C)=O)c1ccc(C)cc1` (stereo not drawn), the inhibition was 0.5%. On to `Cc1cccc(C)c1-n1nnnc1C(CCc1ccccc1)N1CCN(C/C=C/c2ccccc2)CC1` (stereo not drawn), for which the inhibition is -0.9%. As to `COCCn1nnnc1CN1CCC(NC(=O)Nc2cccc(OC)c2)CC1`, the inhibition was 0.1%. Take `COc1cc2c(cc1OC)C(/C=C/c1ccco1)=NCC2`: the inhibition was -4.6%. On to `O=C(Nc1cccc(F)c1)c1coc(=O)c(Br)c1`, for which the inhibition was 0.1%. For the molecule `Cc1onc(-c2ccccc2Cl)c1C(=O)N(Cc1ccc(N(C)C)cc1)C(C)C`, the inhibition was 8.3%. As for `Oc1ccccc1N1CCN(C(=S)NCc2ccccc2)CC1`, the inhibition is -2.2%. For `COC(c1ccccc1)c1nnc(CCC(=O)N2CCN(CCOc3ccccc3)CC2)o1` (stereo not drawn) the value was 0.2%. In the case of `COc1cc(/C=C2\SC(=S)N(Nc3ncc(C(F)(F)F)cc3Cl)C2=O)cc(OC)c1OC`, the inhibition is 61.6% (active). Take `CCc1ccccc1NC(=O)CSc1nnc(CCNC(=O)OC(C)(C)C)o1`: the inhibition is -3.1%. On to `CCOc1ccc(CCNC(=O)C2=C(C)C(=O)OC23CCC(C)CC3)cc1OCC` (stereo not drawn), for which the inhibition was 1.1%. Consider `CCC(=O)Nc1cccc(NC(=O)CSc2nnnn2C2CCCC2)c1`, for which the inhibition was 3.1%. Turning to `Cc1cc(C)c2nc(SCC(=O)N(C)C3CCS(=O)(=O)C3)cc(C)c2c1` (stereo not drawn), the inhibition is 0.4%.

On to `O=C(NC1CCCC1)C(c1ccco1)N(C(=O)c1ccco1)c1ccc(F)cc1` (stereo not drawn), for which the inhibition is -0.3%. As to `CCN(Cc1ccccc1)C(=O)CCS(=O)(=O)c1ccc2c(c1)oc(=O)n2C`, the inhibition is 0.5%. Take `Cc1cccc(N2CCN(C(=O)CCS(=O)(=O)c3ccc4c(c3)NC(=O)C(C)S4)CC2)c1C` (stereo not drawn): the inhibition is -3%. Take `CCN(C(=O)COC(=O)c1ccccc1O)c1cccc2ccccc12`: the inhibition is -1.8%. Consider `CC(=O)Nc1ccc(Oc2ccc3c(c2)C(=O)NC3=O)cc1`, for which the inhibition is 30.3% (active).

In the case of `O=S(=O)(c1cccc(S(=O)(=O)N2CCC(n3nnc4ccccc43)CC2)c1)N1CCCCC1`, the inhibition was 4.7%. As for `O=[N+]([O-])c1ccc(NC(=S)N2CCN(c3ccccn3)CC2)cc1`, the inhibition is 1.1%.

For the molecule `CCCCC(NS(=O)(=O)c1ccc(C)cc1)C(=O)Oc1ccc2c3c(c(=O)oc2c1)CCC3` (stereo not drawn), the inhibition was -6.2%. Regarding `CCn1c(CNC(=O)c2cc(OC)c(OC)c(OC)c2)cc2cc(C)ccc21`, the inhibition was -7.8%. For the molecule `COc1ccccc1N1CCN(CC(=O)NC(=O)NCc2ccco2)CC1`, the inhibition is 2.9%. As to `CCN(CC)C(=O)C1=C(C)N(Cc2ccc(OC)cc2)C(=O)C(CC(=O)NCCCCc2ccccc2)C1` (stereo not drawn), the inhibition is -3.9%.

As for `COC(=O)c1ccc(NC(=O)C23CC4CC(C2)CC(n2cnc(Cl)n2)(C4)C3)cc1`, the inhibition was -3.6%. As for `CC1=NNC(=O)C1CCC(=O)N/N=C\c1ccc(Cl)c(Cl)c1` (stereo not drawn), the inhibition is -7.6%. For the molecule `Cc1c(Br)ccc(NC(=O)COc2ccccc2C(N)=O)c1C`, the inhibition is 0.9%. Turning to `Cn1c(SCC(=O)c2ccccc2)ncc(C(=O)Nc2ccc(F)cc2)c1=O`, the inhibition was -1.5%. For the molecule `O=C(c1ccc(Cl)cc1)N1N=C(c2ccccn2)CC1(O)C(F)(F)F` (stereo not drawn), the inhibition was -6.7%. Regarding `CC(C)NC(=O)COCc1cc(-c2ccc3c(c2)OCO3)on1`, the inhibition is -4.5%. Take `O=C1NC[C@H](CCCCN2C[C@H](Cc3ccc(O)cc3)N(CCc3ccccc3)C(=O)C2=O)N(CCc2ccccc2)C1=O`: the inhibition was -11.9%.
